Several values for one entry are separate records, joined by “and”; a condition that tells them apart may be missing. Identical values can stand only once. Inconclusive results are not listed. Values without a mark were called inactive. Activity calls are given as the source filed them. Calls come from the whole dose curve; as a rule, active = well fitted inhibition curve with a large enough effect; inconclusive = small, poorly fitted or top-dose-only effect; inactive = no such curve, though single readings can be large or run the other way.

The values that follow come from PubChem BioAssay (NCATS).
% is set by controls: 0 for no effect and ±100 for the full control effect; potency is the fitted concentration of half-maximal effect.

Chain of Cytochrome P450 2C9 (Homo sapiens) (P11712 whole entry, looked up): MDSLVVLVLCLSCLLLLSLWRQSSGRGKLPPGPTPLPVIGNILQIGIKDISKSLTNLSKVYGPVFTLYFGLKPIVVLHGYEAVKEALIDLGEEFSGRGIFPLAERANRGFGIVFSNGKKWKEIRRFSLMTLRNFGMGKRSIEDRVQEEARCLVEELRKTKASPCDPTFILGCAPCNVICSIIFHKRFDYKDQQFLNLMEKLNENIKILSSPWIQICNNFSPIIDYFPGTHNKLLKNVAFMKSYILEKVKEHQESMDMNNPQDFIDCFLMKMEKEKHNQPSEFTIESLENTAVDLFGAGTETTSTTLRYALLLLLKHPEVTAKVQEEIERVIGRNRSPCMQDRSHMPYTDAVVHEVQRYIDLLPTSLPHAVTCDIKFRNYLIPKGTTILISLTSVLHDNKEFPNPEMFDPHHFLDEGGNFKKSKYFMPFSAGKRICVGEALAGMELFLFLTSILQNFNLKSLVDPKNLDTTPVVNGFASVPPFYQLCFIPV
Chain of Cytochrome P450 3A4 (Homo sapiens) (P08684 whole entry, looked up): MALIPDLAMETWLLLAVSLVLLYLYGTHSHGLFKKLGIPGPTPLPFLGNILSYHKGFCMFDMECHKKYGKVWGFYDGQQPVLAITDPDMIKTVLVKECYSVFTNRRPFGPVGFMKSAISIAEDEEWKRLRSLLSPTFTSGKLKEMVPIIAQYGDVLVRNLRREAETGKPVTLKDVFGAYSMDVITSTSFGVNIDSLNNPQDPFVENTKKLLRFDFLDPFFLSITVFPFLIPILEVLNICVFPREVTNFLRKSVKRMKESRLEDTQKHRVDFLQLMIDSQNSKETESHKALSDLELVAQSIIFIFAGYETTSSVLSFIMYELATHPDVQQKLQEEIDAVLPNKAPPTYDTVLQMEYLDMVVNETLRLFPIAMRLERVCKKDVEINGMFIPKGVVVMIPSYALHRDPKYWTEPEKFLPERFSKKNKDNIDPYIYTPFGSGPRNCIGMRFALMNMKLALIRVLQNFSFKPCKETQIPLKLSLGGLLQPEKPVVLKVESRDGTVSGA

The target of the first test is Cytochrome P450 2C9 (Homo sapiens) (UniProt P11712). The experiment in a line: qHTS Assay for Inhibitors and Substrates of Cytochrome P450 2C9 (AID 883). Note: nearly all actives have a fitted effect of over 60% in size. To be noted: recombinant CYP2C9, luciferin-H luminescence, 60 min; series mostly up to 11.4 µM; activity change, negative = inhibition: at the top concentration. The method in brief:
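10nM CYP2C9 + 100uM Luciferin-H (=KM), 25mM KPO4; cpd 10 min 37C; NADPH regen, 60 min 37C; stop/detect with P450 Glo-Buffer 20 min; luminescence. Norm. to 57uM sulphaphenazole as full inhibition.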
A general note: qHTS replaces the single test concentration by a dilution series.
For `COC(=O)NC(c1cccc(F)c1)[C@@]1(C(=O)OC)CCCC1=O` (stereo not given in full), the “activity change, negative = inhibition” value is -1.89%.
Same read-out and setting: the figure for `CC12C=C(/C=C/c3ccc(F)cc3)C(C)(C1)C(c1ccc(F)cc1)CC2=O` (stereo not given) is -24.9%; for `CCN1C(C)=C(C(=O)OC)C(c2ccccc2)N2C(=O)[C@@]3(C(=O)OC)O[C@@]12C1C(=O)N(c2ccccc2)C(=O)C13` (stereo not given in full) it is 26.6%.
Turning to `C=CC[C@@H]1C=C[C@@H](O/N=C\c2ccc(C(=O)N3[C@H](c4ccc(C)cc4)[C@@H](C)CC[C@H]3C(=O)OC)cc2)[C@@H](CO)O1`, the Potency was 3.98 µM (active).
As for `CC1(C)OC(C(O)(c2cc(C(F)(F)F)cc(C(F)(F)F)c2)c2cc(C(F)(F)F)cc(C(F)(F)F)c2)C(C(O)(c2cc(C(F)(F)F)cc(C(F)(F)F)c2)c2cc(C(F)(F)F)cc(C(F)(F)F)c2)O1` (stereo not given), the “activity change, negative = inhibition” value is 12.1%.
On to `Cc1cc(=O)oc2cc(OC3C=CC(C#CC(C)(C)C)OC3CO)ccc12` (stereo not given), for which the “activity change, negative = inhibition” value was 102%.
Still for that read-out and setting: next, `CC(=O)OCC1OC(c2ccc(C(C)=O)cc2)C=CC1OC(C)=O` (stereo not given): 8.24%; `COC(=O)C1C(C)OC(=O)NC1c1ccccc1` (stereo not given): 7.66%; `COC(=O)NC(/C=C/c1ccco1)[C@@]1(C(=O)OC)CCCC1=O` (stereo not given in full): 0.439%.
The same measure, in the same setting: next, `CCOC(=O)OCC1OC(c2cc(C)cc(C)c2)C=CC1OC(=O)OCC` (stereo not given): -1.1%; `C=C(C)C(O)C(CC/C=C(\C)C(=O)OCC)OC` (stereo not given): -11.5%; `COC(=O)NC(CC(C)=O)c1cccc(C(F)(F)F)c1` (stereo not given): 7.76%.
Take `CN1CCc2nc(-c3ccccc3)c(-c3ccccc3)cc2C1`: the “activity change, negative = inhibition” value was 33.6%.
Take `O=C1/C(=C/c2ccccc2)Oc2ccccc21`: the “activity change, negative = inhibition” value is 6.54%.
Take `CC1CCC(C(=O)O)NC1c1ccc(-c2ccco2)cc1` (stereo not given): the “activity change, negative = inhibition” value was 32.9%.
Regarding `CC1(C)OC(C(O)(c2cccc3c2oc2ccccc23)c2cccc3c2oc2ccccc23)C(C(O)(c2cccc3c2oc2ccccc23)c2cccc3c2oc2ccccc23)O1` (stereo not given), the “activity change, negative = inhibition” value is -12.6%.
As to `Cc1ccc(OC2C(O)COC2/C=C/C#Cc2ccc(C(C)(C)C)cc2)cc1` (stereo not given), the Potency result was “inactive”.
With `O=C1C=CC2(OCCCO2)C(Br)=C1`, the “activity change, negative = inhibition” value is 8.67%.
Regarding `CCCC/C=C/C(NC(=O)c1ccc(C(F)(F)F)cc1)c1ccccc1` (stereo not given), the Potency is 2 µM (active).
`CC1CCC2C(=O)N3C(CCC(C)[C@@H]3c3ccc(-c4ccco4)cc3)C(=O)N2C1c1cccc(N2CCCC2=O)c1` (stereo not given in full): the “activity change, negative = inhibition” value was -10.1%.
Take `Cc1ccc(C#CC2C=CC(Oc3ccc4c(c3)OCO4)C(CO)O2)c(C)c1` (stereo not given): the “activity change, negative = inhibition” value is -6.88%.
Consider `COC(=O)C/C=C1\c2ccccc2C(OC)C1C` (stereo not given), for which the “activity change, negative = inhibition” value was 4.3%.
For the compound `CC1(C)Oc2cc3c(cc2O1)OC(C)(C)O3`, the “activity change, negative = inhibition” value is 1.44%.
As to `CC[C@@H](c1ccccc1)n1c(=O)n2n(c1=O)[C@H]1[C@H](O)[C@H]3O[C@@H]3/C(=N/OC/C=C(\C)CCC=C(C)C)[C@@H]1CC2`, the “activity change, negative = inhibition” value is 33.1%.
The same measure, in the same setting: the figure for `COC(=O)NC(c1ccco1)[C@@]1(C(=O)OC)CCCC1=O` (stereo not given in full) is 5.98%.
For `CC(=O)OCC1OC(C#CC(C)(C)C)C=CC1OC(C)=O` (stereo not given), the Potency result is “inactive”.
For the compound `C=COCC1CN2C(CCC(C)C2c2ccc(Br)cc2)C(=O)O1` (stereo not given), the “activity change, negative = inhibition” value is 4.55%.
Consider `CC(=O)OCC1OC(C#CC2=CCCCC2)C=CC1OC(C)=O` (stereo not given), for which the “activity change, negative = inhibition” value was 8.23%.
Take `COC1C(O)COC1/C=C/c1ccccc1` (stereo not given): the “activity change, negative = inhibition” value was 26.3%.
On to `CO[C@H]1COC(=O)C/C=C\[C@H](C)[C@@H](OC)COC(=O)[C@@H](C)COC(=O)C/C=C\[C@@H]1C`, for which the Potency is 2.51 µM (active).
Take `COc1cc(C2c3[nH]c4ccccc4c3CC3C(=O)N4C(Cc5c([nH]c6ccccc56)C4c4cc(OC)c(OC)c(OC)c4)C(=O)N32)cc(OC)c1OC` (stereo not given): the “activity change, negative = inhibition” value was -7.67%.
In the case of `COc1cc(C2NC(C(=O)O)Cc3c2[nH]c2ccccc32)cc(OC)c1OC` (stereo not given), the “activity change, negative = inhibition” value was 21.1%.
With `COC(=O)NC(CC(C)=O)c1ccco1` (stereo not given), the “activity change, negative = inhibition” value was 21.2%.
With `COC(=O)NC(CC(C)=O)c1ccccc1` (stereo not given), the “activity change, negative = inhibition” value was -12.7%.
Turning to `COc1cccc(C2NC(C(=O)O)CCC2C)c1` (stereo not given), the “activity change, negative = inhibition” value was 36.6%.
Consider `COCC#Cc1ccc(C2NC(C(=O)O)CCC2C)cc1` (stereo not given), for which the “activity change, negative = inhibition” value was -11.1%.
As for `O=Cc1ccc(OC2C=CC(c3ccccc3)OC2CO)cc1` (stereo not given), the “activity change, negative = inhibition” value was 0.507%.
With `CC(O)CCCCCCC/C=C/C=C/C(N)=O` (stereo not given), the “activity change, negative = inhibition” value was 16.3%.
Consider `CC(C)=NOCc1cccc(-c2cc(-c3ccccc3)no2)c1`, for which the Potency was 3.98 µM (active).
For the compound `CCOC(=O)[C@]1(C(NC(=O)OC)c2cccc(C)c2)CCCC1=O` (stereo not given in full), the “activity change, negative = inhibition” value is 11.3%.

A further test addresses Cytochrome P450 3A4 (Homo sapiens) (UniProt P08684). The experiment in a line: qHTS Assay for Inhibitors and Substrates of Cytochrome P450 3A4 (AID 884). Note: nearly all actives have a fitted effect of over 50% in size. To be noted: recombinant CYP3A4, Luciferin-PPXE luminescence; series mostly up to 57.1 µM; activity change, negative = inhibition: at the top concentration. The method in brief:
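Luminescent readout of luciferin produced by CYP3A4 (20 nM) dealkylation of Luciferin-PPXE, 25 uM (its KM). NADPH-driven reaction ran 60 min at RT after 10 min compound preincubation; data scaled to 57 uM ketoconazole as 100% inhibition.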
As to `COC(=O)NC(c1cccc(F)c1)[C@@]1(C(=O)OC)CCCC1=O` (stereo not given in full), the activity change, negative = inhibition is -15.7% [at 11.4 µM].
Consider `CC12C=C(/C=C/c3ccc(F)cc3)C(C)(C1)C(c1ccc(F)cc1)CC2=O` (stereo not given), for which the activity change, negative = inhibition was -18.4% [at 11.4 µM].
For the compound `CCN1C(C)=C(C(=O)OC)C(c2ccccc2)N2C(=O)[C@@]3(C(=O)OC)O[C@@]12C1C(=O)N(c2ccccc2)C(=O)C13` (stereo not given in full), the activity change, negative = inhibition was -20.6% [at 11.4 µM].
For the compound `CC1(C)OC(C(O)(c2cc(C(F)(F)F)cc(C(F)(F)F)c2)c2cc(C(F)(F)F)cc(C(F)(F)F)c2)C(C(O)(c2cc(C(F)(F)F)cc(C(F)(F)F)c2)c2cc(C(F)(F)F)cc(C(F)(F)F)c2)O1` (stereo not given), the activity change, negative = inhibition was -21% [at 11.4 µM].
In the case of `Cc1cc(=O)oc2cc(OC3C=CC(C#CC(C)(C)C)OC3CO)ccc12` (stereo not given), the activity change, negative = inhibition is -2.04% [at 11.4 µM].
In the case of `CC(=O)OCC1OC(c2ccc(C(C)=O)cc2)C=CC1OC(C)=O` (stereo not given), the activity change, negative = inhibition was -20.5% [at 11.4 µM].
With `COC(=O)C1C(C)OC(=O)NC1c1ccccc1` (stereo not given), the activity change, negative = inhibition is -16.6% [at 11.4 µM].
As for `COC(=O)NC(/C=C/c1ccco1)[C@@]1(C(=O)OC)CCCC1=O` (stereo not given in full), the activity change, negative = inhibition is 2.43% [at 11.4 µM].
With `CCOC(=O)OCC1OC(c2cc(C)cc(C)c2)C=CC1OC(=O)OCC` (stereo not given), the Potency was 3.98 µM (active).
As for `C=C(C)C(O)C(CC/C=C(\C)C(=O)OCC)OC` (stereo not given), the activity change, negative = inhibition was -25.2% [at 11.4 µM].
On to `COC(=O)NC(CC(C)=O)c1cccc(C(F)(F)F)c1` (stereo not given), for which the activity change, negative = inhibition is -14.1% [at 11.4 µM].
Regarding `CN1CCc2nc(-c3ccccc3)c(-c3ccccc3)cc2C1`, the activity change, negative = inhibition was -24.2% [at 11.4 µM].
For the compound `O=C1/C(=C/c2ccccc2)Oc2ccccc21`, the activity change, negative = inhibition is -8.26% [at 11.4 µM].
Regarding `CC1CCC(C(=O)O)NC1c1ccc(-c2ccco2)cc1` (stereo not given), the activity change, negative = inhibition was -4.5% [at 11.4 µM].
Same read-out and setting: next, `CC1(C)OC(C(O)(c2cccc3c2oc2ccccc23)c2cccc3c2oc2ccccc23)C(C(O)(c2cccc3c2oc2ccccc23)c2cccc3c2oc2ccccc23)O1` (stereo not given): -15.2% [at 11.4 µM]; `Cc1ccc(OC2C(O)COC2/C=C/C#Cc2ccc(C(C)(C)C)cc2)cc1` (stereo not given): -23% [at 11.4 µM] and -25.5% [at 11.4 µM]; `O=C1C=CC2(OCCCO2)C(Br)=C1`: -14% [at 11.4 µM].
The same measure, in the same setting: the figure for `CC1CCC2C(=O)N3C(CCC(C)[C@@H]3c3ccc(-c4ccco4)cc3)C(=O)N2C1c1cccc(N2CCCC2=O)c1` (stereo not given in full) is 13.4% [at 11.4 µM]; for `Cc1ccc(C#CC2C=CC(Oc3ccc4c(c3)OCO4)C(CO)O2)c(C)c1` (stereo not given) it is -16.9% [at 11.4 µM]; for `COC(=O)C/C=C1\c2ccccc2C(OC)C1C` (stereo not given) it is -21.3% [at 11.4 µM].
With `CC1(C)Oc2cc3c(cc2O1)OC(C)(C)O3`, the activity change, negative = inhibition was -26.4% [at 11.4 µM].
As for `COC(=O)NC(c1ccco1)[C@@]1(C(=O)OC)CCCC1=O` (stereo not given in full), the activity change, negative = inhibition was -10.6% [at 11.4 µM].
`CC(=O)OCC1OC(C#CC(C)(C)C)C=CC1OC(C)=O` (stereo not given): the activity change, negative = inhibition is -15.4% [at 11.4 µM] and -10.3% [at 11.4 µM].
With `C=COCC1CN2C(CCC(C)C2c2ccc(Br)cc2)C(=O)O1` (stereo not given), the Potency is 3.16 µM (active) and 794 nM (active).
As to `CC(=O)OCC1OC(C#CC2=CCCCC2)C=CC1OC(C)=O` (stereo not given), the activity change, negative = inhibition was -27.5% [at 11.4 µM].
`COC1C(O)COC1/C=C/c1ccccc1` (stereo not given): the activity change, negative = inhibition is -19.7% [at 11.4 µM].
Regarding `COc1cc(C2c3[nH]c4ccccc4c3CC3C(=O)N4C(Cc5c([nH]c6ccccc56)C4c4cc(OC)c(OC)c(OC)c4)C(=O)N32)cc(OC)c1OC` (stereo not given), the activity change, negative = inhibition is -16.6% [at 11.4 µM].
For `COc1cc(C2NC(C(=O)O)Cc3c2[nH]c2ccccc32)cc(OC)c1OC` (stereo not given), the activity change, negative = inhibition was -17.2% [at 11.4 µM].
`COC(=O)NC(CC(C)=O)c1ccco1` (stereo not given): the activity change, negative = inhibition is -19.2% [at 11.4 µM].
For `COC(=O)NC(CC(C)=O)c1ccccc1` (stereo not given), the activity change, negative = inhibition was -12.9% [at 11.4 µM].
In the case of `COc1cccc(C2NC(C(=O)O)CCC2C)c1` (stereo not given), the activity change, negative = inhibition is -16.8% [at 11.4 µM].
For `COCC#Cc1ccc(C2NC(C(=O)O)CCC2C)cc1` (stereo not given), the activity change, negative = inhibition was -8.92% [at 11.4 µM].
Consider `O=Cc1ccc(OC2C=CC(c3ccccc3)OC2CO)cc1` (stereo not given), for which the activity change, negative = inhibition was -9.85% [at 11.4 µM].
Take `CC(O)CCCCCCC/C=C/C=C/C(N)=O` (stereo not given): the activity change, negative = inhibition is -10.1% [at 11.4 µM].
On the same count and under the same terms, the figure for `CCOC(=O)[C@]1(C(NC(=O)OC)c2cccc(C)c2)CCCC1=O` (stereo not given in full) is -23.1% [at 11.4 µM].
